Assay outcomes (PubChem BioAssay)
Bst PK mod: Pyruvate Kinase | purified pyruvate kinase, luminescence ATP production; ribose 5-phosphate activator present at AC10 | Potency, µM | AID 361, 2006 | hit rate 1.2% among 51,000; in the data active means potency below about 11 µM; inconclusive means mostly about 12 µM to 25 µM;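 the screen sought inhibitors and activators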;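 further: potency means the concentration at half of the fitted maximal effect; scaled between full activation by ribose 5 phosphate and full inhibition by luteolin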
HBB splice mod: qHTS Assay for Modulators of Hemoglobin Beta Chain Splicing; Potency, µM (doses to about 46.1 µM), inactives show at the highest dose activation, usual class: activators; AID 925, 2007; hit rate 0.06% among 65,000; HBB splicing reporter cell assay, activation; EGFP reporter with mutant IVS2-654 intron; response scale: normalised to 500 nM splice-correcting PNA; further: potency means the concentration at half of the fitted maximal effect; 0% is about no effect
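HeLa cells stably expressing EGFP interrupted by mutant beta-globin intron 2 (IVS2-654), 500/well in 2% FCS. Treated with compound for 2 days at 37C. Splicing correction scored as total well GFP intensity (488 nm excitation, 500-520 nm emission); 500 nM antisense PNA served as control.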
UbGFP stabilizer: Ubiquitin-GFP Assay; Ubiquitin-GFP reporter cells, proteasome inhibition, GFP fluorescence; response scale: untreated = 0%, 10 µM MG-132 = 100%; Potency, µM (series often up to 45.9 µM), for the others: at the highest dose activation (GFP accumulation), most hits filed as activators; 67,000 tested, under 10 active; active means well fitted activation curve with a large enough effect, not every such curve was filed as active; inconclusive means small, poorly fitted or top-dose-only effect, or another doubt; inactive means no such curve, though single readings can be large or run the other way; further: potency means the concentration at half of the fitted maximal effect
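Proteasome blockade was scored as a rise in GFP-expressing U2OS cells carrying a ubiquitin(G76V)-GFP construct, imaged after 4 hr compound treatment at 37 °C across a 46 uM–2.9 nM series.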
GFP derepression: qHTS Assay for Epigenetic Modulators; hit rate 0.09% among 68,000; Potency, µM (top dose mostly 46.1 µM), for the others: at the top dose GFP derepression (activation); mouse C127i GFP locus derepression, cytometry, 30 h; further: % of control where 0% means no effect
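Derepression screen: silenced CMV-GFP reporter in murine C127i cells, 30 h compound incubation at 37 C, washed cells imaged by laser-scanning cytometer to enumerate GFP-expressing objects of 20 to 120 um.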
Luciferase inh: qHTS Assay for Inhibitors of Firefly Luciferase. Potency, µM (doses to about 57.1 µM), without a hit: at the top dose activity change, negative = inhibition, most hits filed as inhibitors. purified firefly luciferase, luminescence, 8 min. hit rate 2.2% among 72,000; further: potency means the concentration at half of the fitted maximal effect; on the % scale 0 is the no-effect control and ±100 the full control effect; nearly all actives have a fitted effect of over 40% in size
Target sequence (P08659 whole entry, looked up): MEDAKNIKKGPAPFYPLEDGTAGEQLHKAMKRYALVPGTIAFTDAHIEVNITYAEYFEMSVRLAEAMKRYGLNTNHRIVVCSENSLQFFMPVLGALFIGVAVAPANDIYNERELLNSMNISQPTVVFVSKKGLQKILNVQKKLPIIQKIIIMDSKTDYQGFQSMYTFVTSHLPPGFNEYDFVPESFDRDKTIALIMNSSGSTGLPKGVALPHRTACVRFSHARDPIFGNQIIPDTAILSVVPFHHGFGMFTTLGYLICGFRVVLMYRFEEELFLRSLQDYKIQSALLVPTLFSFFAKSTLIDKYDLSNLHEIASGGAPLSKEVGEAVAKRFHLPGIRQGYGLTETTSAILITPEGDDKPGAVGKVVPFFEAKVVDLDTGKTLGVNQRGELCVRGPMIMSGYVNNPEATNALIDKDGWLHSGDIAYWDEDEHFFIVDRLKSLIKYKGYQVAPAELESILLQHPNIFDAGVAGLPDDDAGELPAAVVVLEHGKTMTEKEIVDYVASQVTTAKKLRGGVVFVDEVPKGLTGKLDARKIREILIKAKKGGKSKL
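Firefly luciferase (PKLight detection mix) with 10 uM ATP in pH 7.2 imidazole buffer (KCl, MgCl2, Tween 20, BSA). Compounds tested across a concentration series (qHTS). Luminescence read after 8 min at ambient temperature.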
Active calls of the source: *; i = inactive; ? = inconclusive; · = no result shown; [ ] = remark or other dose. Compounds with a hit are over-represented: about 2.6% of the library has one in this group of screens. Unless noted, the call rests on the fitted dose curve; in most records, active means well fitted curve in the direction sought with a large enough effect; inconclusive means small, poorly fitted or top-dose-only effect, or another doubt; inactive means no such curve, though single readings can be large; an effect the other way counts as inactive or inconclusive.

SMILES | Bst PK mod | HBB splice mod | UbGFP stabilizer | GFP derepression | Luciferase inh
CNc1ccnc(-c2cccc(NS(C)(=O)=O)c2)n1 | · | 0% | 6% | 6%[9.22 µM] | 1%[2.29 µM]
COc1ccc(-c2nnc3sc(-c4cccs4)nn23)cc1OC | 2.6* | 0%[57.5 µM] | -2% | 4% | 0%
COc1ccccc1CNCCCCCCNCCCCCCCCNCCCCCCNCc1ccccc1OC | · | 0% | -5% | -2% | 3%
Cc1ccnc(NC(=O)C2CCN(S(=O)(=O)c3cccc4nsnc34)CC2)c1 | i | -1% | 10% | 0% | 3%
NC(=O)c1c(NC(=O)c2cc3ccccc3o2)sc2c1CCC2 | · | -1%[57.5 µM] | 2% | 18% | 3.2µM*
COc1ccc(-n2c(=O)c(-c3cccs3)nc3cnc(Oc4ccccc4)nc32)cc1 | · | 9% | -7% | 3%[9.22 µM] | 0%[11.4 µM]
CNc1ccnc(-c2ccccc2C)n1 | · | 1% | 0% | -1%[9.22 µM] | -1%[2.29 µM]
O=C(NCc1nc2ccccc2[nH]1)c1ccco1 | >57 | -5%[57.5 µM] | -7% | 0% | 0%
CC[C@H](C)[C@@H]1O[C@]2(CC[C@@H]1C)C[C@H]1C[C@H](CC=C(C)[C@@H](O[C@H]3C[C@H](OC)[C@H](O[C@H]4C[C@H](OC)[C@H](O)[C@H](C)O4)[C@H](C)O3)[C@@H](C)C=CC=C3CO[C@@H]4[C@@H](O)C(C)=C[C@H](C(=O)O1)[C@@]34O)O2 | · | -2% | -5% | 0% | -2%
CCN1C=CC(=C2C(=O)c3ccccc3C2=O)C=C1 | · | 1%[9.22 µM] | 10% | 6% | 0.32µM*
CC1=CC(=C2C(=O)c3ccccc3C2=O)C=C(C)O1 | >57 | 1% | -7% | 0% | -6%
O=C(OCc1c(Cl)cccc1Cl)c1cnccn1 | 4.7* | 1% | 0% | 0% | 1%
CC(C)Oc1cc(O)c2c(c1)OCC=C2CCC(=O)O | · | 2%[9.22 µM] | 1%[9.17 µM] | -4%[9.22 µM] | 2%[11.4 µM]
COc1ccc2sc(NC(=O)CC(C)C)nc2c1 | i | -5% | 7% | -2% | 25µM*
COc1ccc2oc(=N)c(C(=O)Nc3ccccc3)cc2c1 | 8.2* | 0% | -2% | 1% | 32µM*
O=C(Nc1cccc(-c2cn3ccsc3n2)c1)c1ccccc1 | i | 3%[57.5 µM] | 0% | -2% | 25µM*
CN=CC1=C(O)c2ccccc2C1=O | · | 3% | 11% | 0% | 1%
COc1ccc(NC(=O)c2ocnc2C)cc1OC | >57 | 3%[1.84 µM] | -4% | 4% | -3%
COC(=O)c1[nH]c2ccc(C)cc2c1NC(=O)CN1CCCc2ccccc21 | 9.1* | 1%[1.84 µM] | 7% | 0% | 1%
COc1ccccc1N1CCN(S(=O)(=O)c2cccc3nsnc23)CC1 | 7.4* | 0% | 3% | 0% | 1%
Oc1cccc(-c2nc3ccccc3s2)c1 | 9.1* | 6% | -4% | 3% | 10µM*
COc1ccccc1Nc1nc2ccccc2[nH]1 | · | -1%[57.5 µM] | -1% | 0% | 13µM*
Cc1ccc2nc(Nc3ccc4[nH]c(=O)[nH]c4c3)c(-n3nc(C)cc3C)nc2c1 | 7.5* | 0% | -3% | 29% | 4µM*
Clc1ccc(-c2nn3cnnc3s2)c(Cl)c1 | 10* | 1%[0.369 µM] | · | -2% | -4%
COc1ccc(C(NC(C)=O)c2ccc3cccnc3c2O)c(OC)c1 (centres undefined) | · | -2% | -3% | 13µM* | 1%
SMILES | Bst PK mod | HBB splice mod | UbGFP stabilizer | GFP derepression | Luciferase inh
Cn1c(C(=O)NCc2ccco2)cc2c(=O)[nH]c3ccccc3c21 | 4.4* | -1% | -9% | -1% | 0%
N/N=C1/c2ccccc2N[C@H]1OC(=O)Nc1ccccc1 | · | -1%[9.22 µM] | -2%[9.17 µM] | 3%[9.22 µM] | -9%[11.4 µM]
N#CCCN1CCN(C(=S)c2ccc(-c3cccc(Cl)c3)o2)CC1 | · | 0%[9.22 µM] | 12% | -8% | -17%
Cc1cccc(CCN2CCC(C(=O)c3ccc(NS(C)(=O)=O)cc3)CC2)n1 | · | · | -6% | 0% | 1%
COCCN1Cc2cccc(C(=O)Nc3cccc(OC)c3)c2C1=O | · | -3% | -4% | -3% | -5%
CCOC(=O)c1oc2nc3c(cc2c1N)COC(C)(C)C3 | >11 | 0%[57.5 µM] | -1% | 0% | -27%
CC1CC(C)(C)Nc2ccc(OC(=O)c3ccco3)cc21 (centres undefined) | · | -1%[9.22 µM] | -5% | ? | 13µM*
c1ccc(Cn2nnc3c(N4CCCC4)ncnc32)cc1 | >57 | · | -3% | 1% | 2%
CC(=O)N1CCN(c2ccc(NCc3ccc(C)s3)cc2)CC1 | · | -1% | 9% | · | -4%
